PHOSPHO1 block: blocks human PHOSPHO1 phosphatase activity; recombinant PHOSPHO1, absorbance phosphatase assay; inhibition, % at 13.3 µM; 290,000 tested, 1.1% active; Q8TCT1; AID 1565; in the data active means inhibition above about 60%
Target sequence (Q8TCT1 whole entry, looked up): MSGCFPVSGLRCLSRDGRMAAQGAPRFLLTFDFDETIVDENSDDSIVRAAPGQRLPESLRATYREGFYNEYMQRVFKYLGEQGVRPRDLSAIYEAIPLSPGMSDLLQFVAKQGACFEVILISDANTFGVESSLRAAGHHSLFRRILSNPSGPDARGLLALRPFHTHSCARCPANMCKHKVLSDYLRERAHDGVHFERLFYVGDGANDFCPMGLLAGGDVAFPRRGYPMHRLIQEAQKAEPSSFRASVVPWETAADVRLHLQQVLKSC
M18AAP inhibitor: blocks P. falciparum M18 aspartyl aminopeptidase. recombinant PfM18AAP, H-Glu-NHMec fluorogenic cleavage. inhibition, % at 7.35 µM. 290,000 tested, 1.2% active. AID 1822;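 active means inhibition above the campaign mean inhibition over all tested compounds plus 3 SD, cut at about 28% in these data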
H9c2 protect: modulators protecting cardiomyocytes from myocardial damage | H9c2 cardiomyocytes, H2O2 injury protection, ATPLite, 2 h | protection from H2O2 cell death, % at 20 µM | 360,000 tested, 0.63% active;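 active means compounds giving at least 50% protection of heart cells from peroxide-induced death in the single-dose screen, raw or plate-pattern-corrected value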
PfG6PD inh: PfG6PD (Plasmodium falciparum) enzyme inhibition | inhibition, % at 20 µM | PfGluPho enzyme, NADPH resazurin-diaphorase fluorescence | AID 504690 | 350,000 tested, 0.78% active;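 active means inhibition reaching at least a set limit at 20 µM in the primary screen, cut at about 59% in these data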
ALR H2O2 inh: blocks human ALR sulfhydryl oxidase activity; inhibition, % (no concentration beside the values); AID 485317; purified ALR, DTT oxidation, H2O2 HRP-luminol luminescence; 290,000 tested, 3.8% active;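 active means mean replicate inhibition above about 79%, with every replicate also reaching it, limit read from the data; inconclusive means only one of the two criteria met; inactive means mean below limit and not every replicate reaching it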
Target sequence (P55789 whole entry, looked up): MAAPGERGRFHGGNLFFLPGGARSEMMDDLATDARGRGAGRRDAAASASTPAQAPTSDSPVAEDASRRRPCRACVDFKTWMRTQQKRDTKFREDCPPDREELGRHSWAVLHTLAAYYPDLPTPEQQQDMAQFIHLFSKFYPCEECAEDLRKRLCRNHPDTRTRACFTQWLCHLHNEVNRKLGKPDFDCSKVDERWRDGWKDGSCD
Numbers stand for hits; 0 = inactive; ? = inconclusive; - = not tested or not shown. Rows were chosen to be rich in hits. Some 5.6% of all compounds tested hit in one or more screens of this group.

SMILES | PHOSPHO1 block | M18AAP inhibitor | H9c2 protect | PfG6PD inh | ALR H2O2 inh
O=C(CSc1nc2ccccc2c(=O)[nH]1)Nc1ccc(C(=O)O)cc1 | 0 | 0 | 0 | 0 | -
O=C(N/N=C/c1ccccc1O)NC12CC3CC(CC(C3)C1)C2 | 0 | 0 | 0 | 0 | 0
Cc1ccnc(NC(c2ccccc2O)c2oc(CO)cc(=O)c2O)c1 (stereo not given) | 0 | 0 | 0 | 0 | 98
Cc1nc(N2CCCCC2)c2c(C)c(C(=O)Nc3ccc4c(c3)OCCO4)sc2n1 | 0 | 0 | 0 | 0 | 0
N#C/C(=C1\CCCN1)c1nc2ccccc2c(=O)[nH]1 | 0 | 0 | 73.5 | 0 | 0
Cc1oc(-c2ccccc2Cl)nc1CS(=O)(=O)CC(=O)N1CCOCC1 | 0 | 0 | 0 | 0 | 98.1
CC(C)(c1ccc(O)cc1)c1ccc(O)cc1 | 0 | 0 | 0 | 0 | 91
CN(C)CCC(=O)N1c2ccccc2Sc2ccc(C(F)(F)F)cc21 | 0 | 0 | 0 | 0 | 97.6
Oc1c(C(c2ccc(Cl)cc2)N2CCCC2)cc(Cl)c2cccnc12 (stereo not given) | 0 | 0 | 72.4 | 0 | 0
CCCS(=O)(=O)NC(=O)C1(C)CCCN(C(=O)c2cc(-c3cccs3)oc2C)C1 (stereo not given) | - | - | 0 | - | -
Cn1c(CNC(=O)c2cccs2)n[nH]c1=S | 0 | 0 | 0 | 0 | 0
CCOC(=O)c1cc2c(=O)n3cccc(C)c3nc2n(Cc2ccco2)c1=NC(=O)c1ccc(C)cc1 | - | - | 0 | 0 | -
CC(=O)Nc1cccc(Nc2nc(-c3ccccc3F)nc3ccccc23)c1 | 0 | 0 | 0 | 0 | 98.2
CCOC(=O)COc1ccc(Br)cc1/C=C/c1[nH]c(=O)[nH]c(=O)c1[N+](=O)[O-] | 0 | 0 | 0 | 0 | 97
Cc1ccc(S(=O)(=O)NNC(=O)c2ccc(NC(=O)C3CC3)cc2)cc1 | 0 | 0 | 0 | 0 | 0
Cc1ccc(-n2c(SCC(=O)O)nc3sc4c(c3c2=O)C(C)CCC4)cc1 (stereo not given) | 0 | 0 | 0 | 0 | 98
CCCCN(C)S(=O)(=O)c1cc2c(cc1Br)CCN2C(=O)C1CC1 | - | - | 0 | 0 | -
O=C(CCn1c(=O)oc2ccccc21)N1CCCCCC1 | 0 | 0 | 0 | 0 | 0
CCCCn1c(-c2ccco2)n[nH]c1=S | 0 | 0 | 0 | 0 | 98
O=C(CNC(=O)c1ccccc1F)OCc1nc2ccccc2s1 | 0 | 0 | 0 | 0 | 0
C=CCn1c(C)cc(C(=O)CSc2n[nH]c(N)n2)c1C | 62 | 0 | 0 | 0 | 98
CN(C)c1ccc(CNc2ncnc3sccc23)cc1 | 0 | 0 | 0 | 0 | 0
NC(=O)NC(=O)CC1S/C(=N/N=C2\CSC(=O)N2)NC1=O (stereo not given) | 0 | 0 | 0 | 0 | 85
COc1ccc(/C=N/Nc2nc(NCc3ccco3)nc(Nc3ccc(OC)cc3)n2)cc1 | 0 | 0 | 0 | 0 | -
CCOc1ccc2c(c1)C(C)=CC(C)(C)N2C(=O)Nc1ccccc1 | 0 | 0 | 0 | 77.6 | 0
SMILES | PHOSPHO1 block | M18AAP inhibitor | H9c2 protect | PfG6PD inh | ALR H2O2 inh
O=C(CSc1nc2nn(-c3ccccc3)c(=O)c-2c2n1CCCCC2)c1ccc(OC(F)F)cc1 | - | - | 0 | 0 | 0
Cc1ccc(CSCC(=O)N2CCN(c3ccc(F)cc3)CC2)cc1 | 0 | 0 | 0 | 0 | 0
CCN(CC)c1ccc(CNc2nc3ccccc3n2CCN2CCCCC2)cc1 | 0 | 0 | 0 | 0 | 99
O=C(CNC(=O)c1ccco1)NCC(=O)OCC(=O)c1ccc(Cl)c([N+](=O)[O-])c1 | 0 | 0 | 0 | 0 | 98
O=C(COC(=O)c1cnccn1)NC1CCCc2ccccc21 (stereo not given) | - | - | 0 | 0 | -
CCC(=O)N1CCCC1(C)C(=O)Nc1ccc2scnc2c1 (stereo not given) | - | - | 0 | - | -
C[C@@H]1CCCCO[C@@H](CN(C)C(=O)CCCN(C)C)[C@@H](C)CN([C@H](C)CO)C(=O)c2cc(N(C)C)ccc2O1 | - | - | 0 | - | -
CC(=O)Oc1ccc2c(C)cc(=O)oc2c1 | 0 | 0 | 60.8 | 0 | 0
CCCc1cc(=O)[nH]c(SCC(=O)Nc2nc(-c3ccccc3)cs2)n1 | 0 | 0 | 0 | 0 | 99
Cn1c(-n2c(CCCN3C(=O)c4ccccc4C3=O)nc3ccccc3c2=O)nc2ccccc21 | 0 | 0 | 101.3 | 0 | 0
COc1cc(CSc2nc(-c3ccccc3)cc(=O)[nH]2)cc(OC)c1 | 0 | 0 | 0 | 0 | 0
COCc1nnc(NC(=O)COc2ccc3c(c2)OCO3)s1 | 0 | 0 | 0 | 0 | 0
O=C(NNC(=O)c1ccc(Br)o1)c1ccc(NC(=O)c2ccccc2)cc1 | 0 | 0 | 0 | 0 | 0
O=C(c1ccc2c(c1)OCO2)N1CCN(c2cccc(C(F)(F)F)c2)CC1 | 0 | 0 | 0 | 0 | -
COc1ccc(NCC(=O)N/N=C/c2cc([N+](=O)[O-])ccc2N2CCCC2)cc1 | 0 | 0 | 0 | 0 | 0
Cc1cccc(N2CCN(C(=O)c3ccccc3SCC(=O)N3CCCC3)CC2)c1C | - | - | 0 | 0 | 0
CCOC1=C/C(=C/c2c(N)n3nc(CC(=O)N4CCCCC4)sc3nc2=O)C=CC1=O | 0 | 0 | 0 | 0 | 98.7
CCN(CCNC(=O)C1CCN(S(=O)(=O)c2cccc3nsnc23)CC1)c1ccccc1 | 0 | 0 | 0 | 0 | 99
Cc1cc(=O)[nH]c(SCc2nc3ccc([N+](=O)[O-])cc3[nH]2)n1 | 0 | 0 | 0 | 0 | 0
N#Cc1cccc2c1-c1ccccc1/C2=N/NC(N)=S | 0 | 0 | 0 | 0 | -
COc1ccc(-c2ccc(CCC(=O)O)n2NC(N)=O)cc1 | 0 | 0 | 0 | 0 | 0
CC(C)Cc1csc(NC(=O)c2ccccc2Cl)c1C(=O)O | 0 | 0 | 0 | 0 | 96
c1ccc2c3c([nH]c2c1)-c1[nH]ncc1CC3 | 0 | 0 | 0 | 0 | 98.4
O=C(CC1C(=O)NCCN1Cc1ccc(F)cc1)NC1CCCCCCC1 (stereo not given) | 65 | 0 | 0 | 0 | 0
COc1ccc(CN2CCNC(=O)C2CC(=O)N(C)C2CCCCC2)cc1OC (stereo not given) | - | - | 0 | 0 | -
SMILES | PHOSPHO1 block | M18AAP inhibitor | H9c2 protect | PfG6PD inh | ALR H2O2 inh
CCN(CCNC(=O)C1CCCN(S(=O)(=O)CC)C1)c1ccccc1 (stereo not given) | 0 | 0 | 0 | 0 | 99
COc1ccc(-n2c(CNC(=O)c3cc(OC)c(OC)c(OC)c3)n[nH]c2=S)cc1 | 0 | 0 | 0 | 0 | 93
Cc1ccc(-c2cc(-c3n[nH]c(=S)n3C)c3ccccc3n2)cc1 | 0 | 0 | 0 | 0 | 97.0
COc1ccc(/C=N/NC(=O)c2cccnc2)cc1CSc1nc2ccccc2s1 | 0 | 0 | 57.5 | 0 | 0
N[C@@H](Cc1ccc(O)c(I)c1)C(=O)O | 0 | 0 | - | - | 0
O=C1NN=C2CCCCCC12 (stereo not given) | - | - | 0 | 0 | -
COc1cc(/C=C2\SC(=S)N(CCCCC(=O)O)C2=O)ccc1OS(=O)(=O)c1ccc(C)cc1 | - | - | 0 | 0 | 0
O=[N+]([O-])c1ccc2c(c1)CNc1ccccc1O2 | 0 | 0 | 0 | 0 | 99
CCOC(=O)CNC(=O)CSc1nc(Cc2cccs2)nc2ccccc12 | 0 | 0 | 0 | 0 | 78.7
CC1CCCC(NC(=S)NC(=O)c2ccco2)C1C (stereo not given) | - | - | 0 | 0 | 0
O=c1[nH]c(CN2CCCCC2)ccc1O | - | - | 0 | 0 | -
Nc1c(C=C2C=CC(=O)C=C2)c(=O)nc2sc(CC(=O)N3CCOCC3)nn12 | 0 | 0 | 0 | 0 | 98.0
Cc1coc(C)c1C(=O)Nc1ccc2ccccc2c1 | - | 0 | 0 | 0 | -

Bioassay records as filed in PubChem BioAssay.
